Experimental findings from PubChem BioAssay (NCI) are described below.

SMILES strings stand for the structures. Values joined by “and” are separate entries in the source; they are usually repeats but may differ in a detail not shown here. Identical values can stand only once. The panel holds about 83,000 compounds, 20% with a hit somewhere; the sample as a whole holds those more often.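 96-well plates, one dose, 48 hours. Percent growth reported; active if below 10.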 Active and inactive are the calls of the source.

The test system of this test is MDA-MB-468 breast. The experiment in a line: NCI-60 one-dose screen, 48 h (100 = growth as untreated, 0 = no growth, -100 = all killed). The following applies: 10 µM unless noted.
Turning to `CCn1cc(C(=O)O)c(=O)c2cc(F)c(N3CCN(S(=O)(=O)c4c(C)cc(C)cc4C)CC3)cc21`, the growth is 80.3% (inactive).
On to `O=C(CSc1nc(-c2ccccc2)[nH]c1S(=O)(=O)c1ccccc1)NC1CC1`, for which the growth is 4.04% (active).
Regarding `CSc1nn(-c2ccccc2)c2ncnc(Oc3ccc(C)cc3)c12`, the growth is 93.2% (inactive).
Then `O=C(Nc1cccc(-n2ccc3c(NC(=O)c4ccccc4)nccc32)c1)Nc1ccc(Cl)c(C(F)(F)F)c1`, with -3.83% (active); and `O=C(O)C(SC(C(=O)O)c1ccccc1)c1ccccc1` (stereo not given), with 106% (inactive).
As for `O=C(Nc1nc2ccccc2s1)Nc1ccc([N+](=O)[O-])cc1Cl`, the growth was 89.9% (inactive).
Then `Cc1ccc(S(=O)(=O)NCCNc2cc(-c3cn(C(C)(C)C)nc3-c3cccc(O)c3)ccn2)cc1`, with 35.8% (inactive); and `O=c1[nH]c(=O)c2cc(Cl)cc(Cl)c2[nH]1`, with 112% (inactive).
The figure for `O=C(/C=C/c1cccc2ccccc12)Nc1ncc(Cc2ccccc2)s1` is -14.4% (active); for `Nc1c(C(=O)Nc2c(Cl)cccc2Cl)sc2nc3c(cc12)CCCCC3` it is 32.1% (inactive); for `NC(=O)c1ccc(-c2c3ccccc3cc3c2ccc2ccccc23)cc1` it is -11.3% (active).
The figure for `COc1ccc(C(=O)/C=C/c2cc(-c3cc(OC)c(OC)c(OC)c3)n[nH]2)cc1` is -66.1% (active); for `O=C1O[C@H]([C@H](O)CO)C(O)=C1O` it is 90% (inactive).
For the molecule `C#Cc1nc(C2=C(C)C(O)/C(=N/O)C2)cs1` (stereo not given), the growth is 74.5% (inactive).
The figure for `CCn1c(=O)n(C)c2c(=O)n(C)c(=O)n(C)c21` is 103% (inactive); for `Cc1ccc(C(=O)Nc2ccc(CNCCN3CCNCC3)c(C(F)(F)F)c2)cc1C#Cc1cnc2cccnn12` it is -83% (active).
The figure for `CCN(CC)c1ccc(/C=C\c2cc(C)c3cc(C)ccc3n2)cc1` is 1.26% (active); for `CC1(C)CC(=O)C(c2c(-c3ccccc3)[nH]c3[nH]c(=S)[nH]c(=O)c23)=C(O)C1` it is 109% (inactive).
Then `CCN(CC)CCOc1ccc2c(c1)C(=O)c1cc(OCCN(CC)CC)ccc1-2`, with 14.9% (inactive) and -13.8% (active).
As to `COc1ccc(C2OCC(C)(C)CO2)cc1OC`, the growth was 92.4% (inactive).
The figure for `C=CCN(C)C` is 102% (inactive); for `CC1(C)CCC(C)(C)NC(=S)N1` it is 103% (inactive).
The figure for `Nc1cccc(-c2nc3sccn3c2-c2ccnc(NCCCNS(=O)(=O)c3cccc4ccccc34)n2)c1` is 18.2% (inactive); for `Nc1nc(C(=O)N/N=C/c2ccc(F)cc2)nn1-c1ccc(S(N)(=O)=O)cc1` it is 102% (inactive).
Regarding `COc1ccc(-c2cc(-c3cccnc3)nc3sc4c(=O)n(-c5ccc(C)cc5)nnc4c23)cc1OC`, the growth is 88% (inactive).
The figure for `O=C(NCCCl)Nc1nccnc1OCc1ccc(F)cc1` is 102% (inactive); for `Cn1c(=O)c2c(-c3ccccc3F)n(-c3ccc4c(c3)OCO4)cc2n(C)c1=O` it is 83.2% (inactive).
For `Cn1cc(C(=O)c2nc(-c3c[nH]c4ccc(Br)cc34)no2)c2cc(Br)ccc21`, the growth is 66.1% (inactive).
The figure for `COc1ccc2c(c1)C(=O)c1c-2c(OCCN2CCCCC2)nc2ccc(OC)cc12` is -10.6% (active); for `COc1cc(/C=C2\SC(N3CCCCC3)=NC2=O)ccc1OCCCCCCOc1ccc(/C=C2\SC(N3CCCCC3)=NC2=O)cc1OC` it is 7.38% (active); for `Fc1ccccc1Nc1ccc2nnc(-c3ccncc3)n2n1` it is 105% (inactive).
Turning to `COC(=O)C(Sc1ccc(Cl)cc1)C1SC(=S)N(Cc2ccccc2)C1=O` (stereo not given), the growth is 94.7% (inactive).
The figure for `CN1CCN(c2ccc(N3Cc4ccccc4OC4=C3C(=O)c3c(O)ccc(O)c3C4=O)cn2)CC1` is -60.1% (active).
Take `CCC(=O)NC1=C(Cl)C(=O)C(NC(=O)CC)=C(Cl)C1=O`: the growth was -69.8% (active).
Then `Cc1cc2c3ccccc3ccc2[n+]2ccccc12`, with -60.6% (active).
Then `CC(=O)OCC(=O)[C@@]1(O)CC[C@H]2[C@@H]3CC[C@@H]4C[C@H](O)CC[C@]4(C)[C@H]3C(=O)C[C@@]21C`, with 98.1% (inactive).
The figure for `O=c1[nH]c2ccccc2cc1-c1nc2ccc(Cl)cc2[nH]1` is 60.7% (inactive); for `CCn1cc(Cc2cc(C(=O)Nc3cc4cc(OC)c(OC)cc4c(C)n3)ccc2Cl)cn1` it is 35.5% (inactive); for `C[n+]1c2ccccc2c(Nc2ccc(NS(=O)(=O)CCCCN=C(N)N)cc2)c2ccc(N)cc21` it is 39% (inactive).
As to `COc1ccc(C(O)c2cc3c(N)c(C(=O)Nc4cccc(OC)c4)sc3nc2C)cc1` (stereo not given), the growth is 5.65% (active).
